From publication PMC12670160, “A drug-repurposing screen of FDA- and EMA-approved drugs identifies two NF-κB inhibitors active against eumycetoma” (Journal of Antimicrobial Chemotherapy, 2025)
Counter-ions that a name gives are not always drawn. Among all 5,300 compounds or so, about 130 (2.5%) showed an effect of 50% or more. The sample as a whole holds a higher share of strong results than the screen did.

System: M. mycetomatis strain mm55
Details: primary screen, metabolic activity vs growth control; 96 h, 2 µM; inhibitor

Row | SMILES | % viability
1 | Cc1ccc(NC(=O)c2ccc(CN3CCC(N(C)C)C3)c(C(F)(F)F)c2)cc1Nc1ncc(-c2cncnc2)cn1 (centres unmarked) [ONC0004625, bafetinib inno406] | 85.25%
2 | CCS(=O)(=O)N1CCC[C@@H]2CN3CCc4cc(OC)ccc4[C@@H]3C[C@@H]21 [ONC0002617, rs79948] | 85.43%
3 | O=C(Nc1cnccc1Cl)N1CCN(Cc2ccc3c(c2)OC(F)(F)O3)CC1 [ONC0001299, jnj42165279] | 60.28%
4 | CC(=O)Nc1c(I)c(C(=O)O)c(I)c(N(C)C(C)=O)c1I [ONC0002767, metrizoic acid] | 98.58%
5 | CO[C@H]1C[C@H](O[C@H]2CC[C@@]3(C)[C@H](CC[C@@H]4[C@@H]3CC[C@]3(C)[C@@H](C5=CC(=O)OC5)[C@@H](OC(C)=O)C[C@]43O)C2)O[C@@H](C)[C@@H]1O [ONC0000896, oleandrin] | 70.17%
6 | FC(F)(F)c1ccc(CNc2ccc(Cc3c[nH]c4ncccc34)cn2)cc1 [ONC0002656, plx647] | 82.24%
7 | O=C1c2cccnc2OC[C@@H]2CCCN12 [ONC0001148, org26576] | 83.51%
8 | [N-]=[N+]=N[C@]1(CO)O[C@@H](n2ccc(N)nc2=O)[C@H](O)[C@@H]1O [ONC0001768, r1479] | 81.29%
9 | Cc1cccn2c(=O)c(/C=C(\C#N)c3nc4ccccc4s3)c(Oc3ccc(F)cc3)nc12 [ONC0003502, ccg63808] | 42.44%
10 | Cc1cc(O)c2c(c1)C(=O)c1cc(O)cc(O)c1C2=O [ONC0004997, emodin] | 57.84%
11 | COc1cc(-c2ccc(/N=N/c3ccc4c(S(=O)(=O)O)cc(S(=O)(=O)O)c(N)c4c3O)c(OC)c2)ccc1/N=N/c1ccc2c(S(=O)(=O)O)cc(S(=O)(=O)O)c(N)c2c1O [ONC0002750, chicagoskyblue6b] | 94.85%
12 | COC(=O)Nc1nc2ccc([S+]([O-])c3ccccc3)cc2[nH]1 (stereo not drawn) [ONC0004180, oxfendazole] | 72.44%
13 | N#C/C(=C1/SCC(c2ccccc2Cl)S1)n1ccnc1 (centres unmarked) [Lanoconazole] | 3.92%
14 | Cc1cc(CCC[C@H](CC(=O)NO)C(=O)N[C@H](C(=O)N[C@H](C)c2ccccc2)C(C)(C)C)ccc1-c1ccccc1 [ONC0002525, uk356618] | 62.33%
15 | CN(C)c1ccc(-c2nc3c(N4CCN(CC(=O)Nc5nccs5)CC4)c(Cl)cnc3[nH]2)cc1 [ONC0004963, cct129202] | 95.03%
16 | C#C[C@]1(O)CC[C@H]2[C@@H]3CCC4=CC(=NO)CC[C@@H]4[C@H]3CC[C@@]21CC (mixture of isomers) [ONC0000953, norgestimate metabolite norelgestromin] | 67.65%
17 | COC1/C=C/OC2(C)Oc3c(C)c(O)c4c(O)c(c(/C=N/N=C/N5CCCCC5)c(O)c4c3C2=O)NC(=O)/C(C)=C\C=C\C(C)C(O)C(C)C(O)C(C)C(OC(C)=O)C1C (stereo not drawn) [ONC0003798, fce22250] | 33.52%
18 | CCCCOc1ccc(C(=O)Nc2ccc(F)cc2F)cc1 [ONC0005047, vu 0357121 vu 0357121 vu 0357121] | 78.07%
19 | N[C@@H](CC(=O)N1CCn2c(nnc2C(F)(F)F)C1)Cc1n[nH]c2c(F)c(F)ccc12 [ONC0001660, pk44 phosphate] | 33.36%

Row | SMILES | % viability
20 | OC(Cn1cncn1)(Cn1cncn1)c1ccc(F)cc1F [ONC0005572, fluconazole] | 73.77%
21 | CC[C@@H](C(=O)O)C1CC[C@H](C)C([C@@H](C)[C@H](O)[C@H](C)C(=O)[C@H](CC)C2O[C@]3(C=C[C@@H](O)[C@]4(CC[C@@](C)(C5CC[C@](O)(CC)[C@H](C)O5)O4)O3)[C@H](C)C[C@@H]2C)O1 (stereo partly drawn) [ONC0004344, salinomycin procoxacin] | 144.3%
22 | O=C(C[C@H]1NCCC[C@@H]1O)Cn1cnc2cc(Br)c(Cl)cc2c1=O (racemic) [ONC0004939, halofuginone] | 90.07%
23 | N=C(N)c1ccc(/C=C/c2ccc(C(=N)N)cc2O)cc1 [ONC0003463, hydroxystilbamidine] | 43.6%
24 | O=C(Nc1c[nH]nc1-c1nc2cc(CN3CCOCC3)ccc2[nH]1)NC1CC1 [ONC0004692, at9283] | 87.23%
25 | NC(N)=NCCC[C@H](N)C(=O)NCC(=O)N[C@@H](CC(=O)O)C(=O)N[C@@H](CO)C(=O)O [ONC0002282, argglyaspser] | 101.1%
26 | COC(=O)CC1CC(c2ccc(O)cc2)=NO1 (centres unmarked) [ONC0001839, iso1] | 78.97%
27 | C[C@@H](NCCc1ccc(O)cc1)[C@@H](O)c1ccc(O)cc1 (racemic) [ONC0000689, ritodrine hydrochloride] | 122.8%
28 | CS(=O)(=O)c1ccc(C2=C(c3ccccc3)C(=O)OC2)cc1 [ONC0001095, rofecoxib] | 82.56%
29 | NC(Cc1ccc(O)cc1)C(=O)O (stereo not drawn) [ONC0003385, dltyrosine] | 63.01%
30 | CC(C)[C@@H]1CC[C@@H](C)C[C@@H]1P(=O)(c1ccccc1)c1ccccc1 [ONC0003951, dpo1] | 47.19%
31 | CC(C)(C)c1cc(C(C)(C)C)c2c(c1)C(O)(C(F)(F)F)C(=O)O2 (stereo not drawn) [ONC0001539, racbhff] | 123.7%
32 | N=C(N)/N=C(\N)N1CCOCC1 [ONC0005372, moroxydine hydrochloride] | 114.7%
33 | CN(C)c1ccc2c(c1)Sc1cc(N(C)C)ccc1N2.CS(=O)(=O)O [ONC0001830, leucomethylene blue mesylate] | 74.38%
34 | CC(C)(C)c1ccc(-c2nc3c(N4CCN(Cc5ccc6nccnc6c5)CC4)cccc3[nH]2)cc1 [ONC0001828, way207024] | 97.56%
35 | Nc1ccn([C@@H]2O[C@@](CO)(CCl)[C@@H](O)[C@H]2F)c(=O)n1 [ONC0000939, als8112] | 44.91%
36 | Cc1cccc(Oc2nc3c(C)cccn3c(=O)c2/C=C(\C#N)c2nc3ccccc3s2)c1 [ONC0001281, ccg63802] | 68.65%
37 | O=C1c2ccccc2-n2c1nc1ccccc1c2=O [ONC0003517, tryptanthrin] | 43.27%
38 | CNC(=O)c1ccc2c(c1)S(=O)(=O)c1ccccc1C2=O [ONC0002375, bw616u] | 76.21%

Row | SMILES | % viability
39 | NC(=O)C[C@H](N)C(=O)O [ONC0002130, lasparagine] | 76.47%
40 | O=C(O[C@@H]1C[C@@H]2C[C@@H]3C[C@H](C1)N2CC3=O)c1c[nH]c2ccccc12 [ONC0005492, dolasetron] | 77.8%
41 | O=C1NC(=O)/C(=C\c2cccc(C(F)(F)F)c2)S1 [ONC0004444, smi4a] | 130.7%
42 | Cc1ccc2c(c1CCC(=O)O)CC[C@@H](NS(=O)(=O)c1ccc(Cl)cc1)C2 [ONC0001303, terutroban] | 45.19%
43 | CC(=O)OCC1=C(C(=O)O)N2C(=O)[C@@H](NC(=O)CSC(=NC(C)C)NC(C)C)[C@H]2SC1 [ONC0003427, cefathiamidine] | 77.15%
44 | CCC(=O)OCC(=O)C1(OC(=O)CC)[C@H](C)C[C@H]2C3[C@H](Cl)CC4=CC(=O)C=C[C@]4(C)[C@H]3[C@@H](O)C[C@@]21C (some centres unmarked) [ONC0002939, alclometasonedipropionate] | 82.49%
45 | CSC[C@H](N)C(=O)O [ONC0003388, smethylcysteine] | 83.56%
46 | N[C@H](Cc1cc(I)c(Oc2ccc(O)c(I)c2)c(I)c1)C(=O)O [ONC0003830, liothyronine] | 90.31%
47 | FC(F)(F)c1ccccc1-n1ccnc1 [ONC0000025, trim] | 101%
48 | Cc1cc(-c2ccc(/N=N/c3ccc4c(S(=O)(=O)O)cc(S(=O)(=O)O)c(N)c4c3O)c(C)c2)ccc1/N=N/c1ccc2c(S(=O)(=O)O)cc(S(=O)(=O)O)c(N)c2c1O [ONC0003296, evans blue] | 49.05%
49 | CSc1ccc([C@H]2CN3CCC[C@H]3c3ccccc32)cc1 [ONC0000925, mcn5652] | 74.54%
50 | CC(C)NC(=O)COc1cccc(-c2nc(Nc3ccc4[nH]ncc4c3)c3ccccc3n2)c1 [ONC0001882, slx2119] | 46.69%
51 | C1=C/COCc2cc(ccc2OCCN2CCCC2)Nc2nccc(n2)-c2cccc(c2)COC/1 [ONC0004380, pacritinib sb1518] | 107.6%
52 | Clc1ccc(CCC(Cn2ccnc2)Sc2c(Cl)cccc2Cl)cc1 (stereo not drawn) [ONC0005620, butoconazole] | 76.6%
53 | C/C(=N\NC(=S)N1CCC1)c1ccccn1 [nsc319726] | 6.057%
54 | C[C@@H](O)[C@H]1C(=O)N2C(C(=O)[O-])=C([C@H]3CCCO3)S[C@H]12.C[C@@H](O)[C@H]1C(=O)N2C(C(=O)[O-])=C([C@H]3CCCO3)S[C@H]12.O.O.O.O.O.[Na+].[Na+] [ONC0000335, faropenem sodium hemipentahydrate] | 95.52%
55 | N[C@@H](CC(=O)O)C(=O)O [ONC0005584, lasparticacid] | 67.27%
56 | N=C(N)NCCC[C@@H](N)C(=O)O [ONC0004802, larginine hcl] | 91.52%
